# Sampled rows, rich in hits. Any-hit rate of the full collection: about 4%.
# KKLEB cytotox: CF airway cell cytotoxicity counter-screen; KKLEB CF airway cells viability, ATPlite luminescence, overnight; stronger effect = lower value; cells stimulated with P. aeruginosa culture filtrate; activity change (cytotoxicity), % at 5 µM; 360,000 compounds, 0.36% hits;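 active means corrected activity change at or below -50% at 5 µM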
# TROY signal inh: inhibitors of TROY-dependent NF-kB signaling. Q293 LMP1-TROYcd NF-kB luciferase reporter, 4 h. inhibition, % at 10 µM. AID 1347056. 360,000 compounds, 0.98% hits;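 active means compounds whose plate-normalised and pattern-corrected inhibition of the luciferase reporter signal at the single screening dose is 50% or more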
# TWEAK-Fn14 inh: inhibitors of TWEAK-Fn14 interaction signaling. AID 1159606. 360,000 compounds, 2% hits. inhibition, % at 10 µM. TWEAK-stimulated Fn14 reporter cells, luciferase luminescence, 8 h; in the data active means inhibition above about 50%
# CF NFkB block: blocks PAF-induced NF-kB reporter in cystic fibrosis cells; KKLEB NF-kB-GFP reporter, GFP fluorescence overnight; 360,000 compounds, 0.86% hits; AID 588850; inhibition, % at 5 µM;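 active means at least 50% inhibition at 5 µM, scaled per plate between neutral and stimulator controls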;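 further: PAF is a Pseudomonas aeruginosa culture filtrate used as stimulus; plate controls were PAF-stimulated DMSO wells for no effect and unstimulated DMSO wells for full effect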
# HIF-2a inh: HIF-2a inhibition. 786-0 RCC cells HIF-2a reporter, luciferase luminescence, overnight. inhibition, % at 18.8 µM. 360,000 compounds, 0.72% hits. AID 624352;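 active means inhibition of the luminescence signal of 40% or more relative to plate controls, in a single-dose primary screen at 18.75 µM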
# Peg3 prom inh-1: inhibitors of Peg3 promoter; HeLa PEG-Prom luciferase reporter, luminescence, overnight; inhibition, % at 20 µM; 360,000 compounds, 1.7% hits;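 active means inhibition of at least 50% at 20 µM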
# Peg3 prom inh-2: confirmation of Peg3 promoter inhibitors | shares compounds with Peg3 prom inh-1 | HeLa PEG-Prom luciferase reporter, luminescence, overnight | inhibition, % at 20 µM | 1,300 compounds, 84% hits | AID 602417;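 active means at 20 µM dose, 40% or more inhibition averaged across four replicates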
# An asterisk follows results filed as active; x = not tested or not shown.
SMILES,KKLEB cytotox,TROY signal inh,TWEAK-Fn14 inh,CF NFkB block,HIF-2a inh,Peg3 prom inh-1,Peg3 prom inh-2
O=C1NCN(c2ccccc2)C12CCN(C(c1ccnc3ccccc13)c1nnnn1-c1ccc3c(c1)OCCO3)CC2 (configuration not stated),-7,9,41,12,5,41,x
C=Cc1cc(OC)c2c(c1)c(=O)oc1c2cc(OC)c2c(O)ccc(C3OC(C)C(O)C(C)(O)C3O)c21 (configuration not stated),-25,-5,91*,79*,52*,106*,98*
CNCC(O)c1cc(OCc2ccccc2)c(OCc2ccccc2)cc1F (configuration not stated),-8,2,-51,-9,-18,98*,89*
O=Cc1cn(Cc2ccc(Br)cc2)c2ccccc12,8,35,13,13,13,77*,74*
COC(=O)c1cn(Cc2ccc(F)cc2)c2ccccc12,0,-12,10,-6,-5,4,x
CC1=C(C)CC2(CC1)C(=O)NC(=O)NC2=O,20,0,5,-21,-4,61*,x
Cc1ccc(C[n+]2c(-c3ccc(C)cc3)cc(-c3ccc(C)cc3)cc2-c2ccc(C)cc2)cc1,-64*,42,92*,57*,90*,97*,x
COc1ccc(CC2C(=O)NC(C)C(=O)N(C)C3C(=O)N(C)C(Cc4ccc(O)c(c4)Oc4ccc(cc4)C3O)C(=O)NC(C)C(=O)NC(C)C(=O)N2C)cc1 (configuration not stated),-49,87*,102*,82*,87*,96*,98*
Oc1ccc(O)c2c1C1(Cl)C(Cl)=C(Cl)C2(Cl)C1(Cl)Cl,-12,52*,43,44,25,61*,x
O=[N+]([O-])c1ccc(Cl)c([N+](=O)[O-])c1,-17,5,23,58*,7,58*,x
CCOC(=O)c1cccc(C2=C(CNC(=O)c3nccs3)[C@H]3CC[C@@H](C2)N3Cc2ccccc2)c1,2,5,-17,1,0,8,x
CCN(CC)C(=O)Cn1cc(/C=C2\C(=O)NC(=O)N(c3ccccc3F)C2=O)c2ccccc21,-4,42,66*,-33,44*,58*,92*
O=Cc1cn(Cc2cccc(F)c2)c2ccccc12,4,18,15,11,12,85*,65*
COC1/C=C/C=C(\C)Cc2cc(O)c(Cl)c(c2)N(C)C(=O)CC(OC(=O)C(C)C)C2(C)OC2C(C)C2CC1(O)NC(=O)O2 (configuration not stated),-23,5,20,58*,35,-22,x
Cc1c(C(=O)N2CCC3(CC2)OCCO3)sc2ncnc(N3CCN(c4ccccn4)CC3)c12,-4,5,5,-7,-3,72*,56*
COc1ccc(OC(=O)N(C)C[C@H]2OCc3cnnn3CCCC(=O)N([C@H](C)CO)C[C@H]2C)cc1,1,10,0,7,7,9,x
CC1CCN(C(CC(=O)c2ccccc2)C(=O)c2ccccc2)CC1 (configuration not stated),-14,-46,7,40,-143,105*,x
Cc1ccc(C(=O)C2CN(C)CC2C(=O)c2ccc(C)cc2)cc1 (configuration not stated),-4,42,-3,-9,-83,-114,x
CC1=C(C)CC2(C(=O)NC(=S)NC2=O)C(C)C1 (configuration not stated),-7,3,12,8,13,-11,x
CC1Oc2cc3c(-c4c(O)cc(O)c5c(O)c6c(cc45)OC(C)C(C)C6=O)c(O)cc(O)c3c(O)c2C(=O)C1C (configuration not stated),-56*,12,68*,67*,-8,70*,x
COc1cc(/C=N/n2cnnc2)ccc1OC(=O)N(C)C,20,10,8,2,7,5,x
COc1cccc(C(=O)N2CCC3(CC2)OCCO3)c1,-6,2,18,-9,8,10,x
COc1cc2c(c(OC)c1OC)-c1ccc(O)c(=O)cc1C(NC(C)=O)CC2 (configuration not stated),-18,24,-25,54*,-8,-34,x
COc1ccc(C(CC(=O)N2CCC3(CC2)OCCO3)NS(=O)(=O)c2ccc(OC)cc2)cc1 (configuration not stated),2,9,5,-2,12,-2,x
CN1CC(C(=O)c2cccc(C(F)(F)F)c2)C(c2ccc(Cl)cc2)C1 (configuration not stated),1,-11,-9,17,-6,7,x
SMILES,KKLEB cytotox,TROY signal inh,TWEAK-Fn14 inh,CF NFkB block,HIF-2a inh,Peg3 prom inh-1,Peg3 prom inh-2
CCN(CCCl)c1cc(CN(C)C)cc(NC(=O)c2ccc(C(=O)Nc3cc(CN(C)C)cc(N(CC)CCCl)c3)cc2)c1,-89*,54*,99*,80*,70*,101*,99*
COC1C(O)C(C)OC(OC2CCC3(C)C(CCC4C3C(O)CC3(C)C(C5=CC(=O)OC5)CCC43O)C2)C1O (configuration not stated),-41,55*,86*,86*,74*,100*,x
O=c1[nH]c2ccccc2n1C1CCN(C(CCc2ccccc2)c2nnnn2C2CCCCC2)CC1 (configuration not stated),-69*,53*,69*,86*,-84,98*,x
C=CCN1CC[C@]23c4c5ccc(O)c4OC2C(O)C=CC3[C@H]1C5 (some centres not stated),-5,3,-2,11,2,-8,x
O=C1C(=O)c2ccccc2-c2ccccc21,5,83*,107*,83*,98*,101*,x
CCCNC(=O)Cn1cnc2sc(C(=O)N3CCC4(CC3)OCCO4)c(C)c2c1=O,11,-4,-3,-22,11,-2,x
CN(C)c1ccc(/C=C/C=C2/C(=O)NC(=O)N(c3ccccc3)C2=O)cc1,-27,5,92*,70*,3,103*,x
Cc1ccc(S(=O)(=O)c2nc(-c3ccccc3Cl)oc2N(C)C2CCN(C)CC2)cc1,-20,13,-3,41,-26,64*,78*
O=C1NC(=O)C(=Cc2ccc(-c3ccc(F)cc3O)o2)C(=O)N1,-5,0,5,39,48*,9,x
CN1CCN(c2ccc(S(C)(=O)=O)cc2[N+](=O)[O-])CC1,-10,0,12,5,5,14,x
O=c1c2ccccc2nc(/C=C/c2ccc3c(c2)OCO3)n1-c1ccccc1,9,-11,-6,-22,19,22,x
C[C@]12CC[C@H]3C(CCC4(O)CC(O)CC[C@]34C=O)C1=CC[C@H]2c1ccc(=O)oc1 (some centres not stated),-44,8,49,49,18,105*,97*
CC(=O)OC(C)(C)/C=C/C(=O)[C@](C)(O)C1[C@H](O)C[C@@]2(C)C3CC=C4C(C[C@H](O)C(=O)C4(C)C)[C@]3(C)C(=O)C[C@]12C (some centres not stated),-89*,49,42,84*,72*,104*,x

# From PubChem
